A selection: hits, their analogues and other compounds. The true share with any hit is near 1.6%.
KCNQ2 block = KCNQ2 (rat) channel inhibition; O88943; CHO-K1 KCNQ2, FluxOR thallium flux, 20 min; hits give low values; B-score at 10 µM; 310,000 tested, 1.1% active; AID 2156;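 active = fluorescence ratio B-score at most minus 3 library SDs, with starting brightness B-score within 2 library SDs, cut at about -5.5 in these data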
KCNQ2 enhance = potentiators of rat KCNQ2 potassium channel; 310,000 tested, 0.54% active; B-score at 10 µM; CHO-K1 KCNQ2, FluxOR thallium flux fluorescence; hits give high values;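 active = fluorescence ratio B-score at least 3 SD of library B-scores, with initial fluorescence B-score within 3 of them, cut at about 5.3 in these data; same plate scores as AID 2156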;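 note: B-score of peak minus minimum over baseline fluorescence ratio after K+ and Tl+ stimulus; positive B-score means potentiation of KCNQ2 with more thallium influx and brighter signal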
Kir21 confirm = confirmation of mouse Kir2.1 potassium channel inhibitors | 2,300 tested, 41% active | Kir2.1-expressing cells, FluxOR thallium flux fluorescence; hits give low values | Tl flux remaining, % of negative control (hits give low values), % at 10 µM | shares compounds with KCNQ2 enhance;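 active = Primary-screen hit whose thallium flux fell at least 3 control SD below untreated wells in both duplicates, with normal baseline fluorescence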;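 note: 0% = blank wells without stimulus and 100% = stimulated no-compound controls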
HEK293 Tl flux = alters thallium flux in parental HEK293 cells, Kir2.1 counter-screen. shares compounds with KCNQ2 enhance. FluxOR thallium flux fluorescence; 0% = unstimulated blank wells. 2,300 tested, 19% active. FluxOR signal as % of negative control (100 = no effect), % at 10 µM;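 active = dye signal at least 3 control SD above or below untreated wells in both duplicates, raw fluorescence within 3, either direction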;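 note: percent is based on the flux ratio of peak minus minimum fluorescence over baseline F0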
CHO-K1 Tl ctr = counter-screen for KCNQ2 potentiators: effect in parental CHO-K1 cells; shares compounds with KCNQ2 enhance; FluxOR thallium flux fluorescence; zero = vehicle mean+3SD, 100% = vehicle-minus-blank window; activity increase over 3SD of controls, % at 10 µM; 1,200 tested, 43% active;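 active = signal rise of at least 3 SD above the untreated control mean, in both duplicate wells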;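 note: counter screen of KCNQ2 potentiator hits so any rise reflects channel-independent effects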
KCNQ1 sel pot = selectivity of KCNQ2 potentiators: effect on human KCNQ1; shares compounds with KCNQ2 enhance; CHO KCNQ1 stable, FluxOR thallium flux fluorescence; beyond 3SD, as % of vehicle-control signal; activation over 3SD threshold, % at 10 µM; 1,200 tested, 28% active; AID 2283;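 active = fluorescence ratio rise of at least 3 SD of vehicle wells above their mean, in both replicate wells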;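 note: 0% = vehicle mean plus 3 SD and 100% = vehicle minus unstimulated blank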
KCNQ2 pot confirm = rat KCNQ2 channel potentiator confirmation. shares compounds with KCNQ2 enhance. CHO-KCNQ2 cells, FluxOR thallium flux fluorescence. potentiation, less the hit threshold, % at 10 µM. 1,200 tested, 68% active. AID 2287;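 active = fluorescence ratio rising 3 SD or more over the vehicle control mean in both replicates, plus primary screen hit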;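 note: peak minus minimum thallium fluorescence divided by baseline after K/Tl stimulus; 0% = vehicle mean plus 3 SD and 100% = vehicle minus unstimulated blank difference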
Kir21 spec = tests whether KCNQ2 potentiators also affect mouse Kir2.1 | shares compounds with KCNQ2 enhance | HEK293 Kir2.1, FluxOR thallium flux fluorescence | activity over 3SD threshold, % at 10 µM | 1,200 tested, 2% active | AID 2345;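 active = fluorescence ratio rise of at least 3 SD above the vehicle-control mean, seen in both replicates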;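 note: 0% = vehicle mean plus 3 SD and 100% = vehicle minus no-stimulus blank window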
KCNQ2 W236L MoA = potentiates the retigabine-insensitive rat KCNQ2 W236L mutant channel; shares compounds with KCNQ2 enhance; CHO KCNQ2-W236L, automated patch clamp current; 940 tested, 10% active; current increase over 3SD of negative controls (%), hits give high values, % at 25 µM;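 active = current increase at least 3 SD of the untreated controls above them in both duplicate recordings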
Target sequence (O88943 whole entry W236L, looked up): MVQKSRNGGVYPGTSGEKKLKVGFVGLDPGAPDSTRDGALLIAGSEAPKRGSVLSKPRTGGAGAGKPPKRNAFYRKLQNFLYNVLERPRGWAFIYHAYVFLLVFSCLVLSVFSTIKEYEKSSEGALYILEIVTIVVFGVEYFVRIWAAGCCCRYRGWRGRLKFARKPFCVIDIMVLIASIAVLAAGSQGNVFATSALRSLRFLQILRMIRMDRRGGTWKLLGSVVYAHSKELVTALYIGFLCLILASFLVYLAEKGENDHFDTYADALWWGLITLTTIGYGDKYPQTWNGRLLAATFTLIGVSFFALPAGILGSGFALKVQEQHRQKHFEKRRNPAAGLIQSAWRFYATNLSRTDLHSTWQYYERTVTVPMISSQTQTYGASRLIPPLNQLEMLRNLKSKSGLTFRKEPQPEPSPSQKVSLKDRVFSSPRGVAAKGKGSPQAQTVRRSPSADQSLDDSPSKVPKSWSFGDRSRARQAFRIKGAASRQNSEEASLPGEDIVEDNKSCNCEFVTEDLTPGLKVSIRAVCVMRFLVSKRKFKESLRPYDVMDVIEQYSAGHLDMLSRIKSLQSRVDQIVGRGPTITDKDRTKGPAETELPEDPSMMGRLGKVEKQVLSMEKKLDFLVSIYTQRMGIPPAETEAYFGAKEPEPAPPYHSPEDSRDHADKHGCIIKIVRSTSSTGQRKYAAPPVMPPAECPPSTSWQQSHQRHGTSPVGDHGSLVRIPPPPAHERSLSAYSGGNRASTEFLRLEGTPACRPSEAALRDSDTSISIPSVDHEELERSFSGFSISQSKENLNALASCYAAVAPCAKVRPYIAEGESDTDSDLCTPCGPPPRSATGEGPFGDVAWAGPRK
Numbers without * were called inactive; i = inactive; . = no result shown.

SMILES	KCNQ2 block	KCNQ2 enhance	Kir21 confirm	HEK293 Tl flux	others
CC1=CC(C)(C)N(C(=O)CSc2nnc(C)s2)c2ccc(C)cc21	i	.	70.5%*	i
Cc1ccc(/C=C2/SC(=S)N(CCC(=O)N3CCOCC3)C2=O)cc1	i	0.07	.	.
COc1ccc(CC(=O)Nc2ccccc2N2CCOCC2)cc1OC	i	0.11	.	.
Cc1cccc(CSc2nnc([C@@H]3CCCN3C(=O)OC(C)(C)C)o2)c1	i	.	56.5%*	i
Cc1ccc(N(CCC(=O)O)S(=O)(=O)c2ccccc2)cc1	i	0.81	.	.
CN(CC(=O)NCCc1ccc(F)cc1)Cc1ccc(Br)cc1	-5.74*	-5.74	58.0%*	i
Cc1ccc(-c2nc(NC(=O)CSc3cc(C)c4ccccc4n3)ns2)cc1	i	.	.	.
Cc1sc(N)c(C(=O)c2ccccc2)c1C	i	0.1	.	.
Cc1ccc(C(=O)Nc2ccc(N3CCOCC3)cc2N2CCOCC2)cc1	i	.	.	.
CC(NC(=O)c1cccc(S(=O)(=O)N2CCN(C)CC2)c1)c1ccc(Cl)cc1Cl (configuration not stated)	i	4.1	.	.
COc1ccc(C(=O)CC(c2ccccc2)C2C(=O)CCCC2=O)cc1 (configuration not stated)	i	0.02	.	.
CCC1CCCCN1C(=S)NC(=O)c1cccc([N+](=O)[O-])c1 (configuration not stated)	i	4.1	i	347.5%*
C=CCn1c(SCC(=O)c2cccs2)nc2sc(C)c(C)c2c1=O	i	.	.	.
CCn1c(SCC(=O)NC(C)c2ccccc2)nc2ccccc21 (configuration not stated)	i	.	.	.
CCOC(=O)C1(CC2CC2)CCN(C(=O)c2cc(C3CC3)nc3ccccc23)CC1	i	.	.	.
Cc1cccc(Nc2nc(N)nc(CN3CCN(c4ccc(F)cc4)CC3)n2)c1	i	6.87*	i	i	CHO-K1 Tl ctr=44.0*;KCNQ1 sel pot=-6.7;KCNQ2 pot confirm=-8.1;Kir21 spec=-39.5;KCNQ2 W236L MoA=i
CCn1cc(/C=N/NC(=O)c2ccc3c(c2)OCO3)c(C)n1	i	6.3*	i	i	CHO-K1 Tl ctr=-12.5;KCNQ1 sel pot=-24.9;KCNQ2 pot confirm=-19.6;Kir21 spec=-39.0
O=[N+]([O-])c1ccc(N/N=C/c2ccccc2O)cc1	i	7.86*	i	74.0%*	CHO-K1 Tl ctr=56.3*;KCNQ1 sel pot=-19.5;KCNQ2 pot confirm=-23.6;Kir21 spec=-43.5
Cc1ccc(C(=O)N(CC(=O)NC2CCCC2)c2ccccc2Cl)s1	i	.	.	.
COc1cccc(C(=O)NCC(c2ccco2)N2CCc3ccccc3C2)c1 (configuration not stated)	i	.	.	.
CCN(c1ccccc1)S(=O)(=O)c1ccc(C(=O)Nc2ncccc2O)cc1	i	.	.	.
Cc1ccccc1CN1CCC(N2CCC(C(=O)NCC3CCCO3)CC2)CC1 (configuration not stated)	i	.	.	.
Cc1cc(C(=O)OCC(=O)Nc2ccccc2)c(C)o1	i	1.45	.	.
CSc1ccccc1NC(=O)CN(C)CC(=O)Nc1c(F)cccc1F	i	.	.	.
O=[N+]([O-])c1cc(Cl)cc(/C=N/NC(=S)Nc2ccc(S(=O)(=O)N3CCOCC3)cc2)c1O	i	17.6*	i	i	CHO-K1 Tl ctr=3.6*;KCNQ1 sel pot=-5.7;KCNQ2 pot confirm=39.0*;Kir21 spec=-29.6;KCNQ2 W236L MoA=3.7%*
SMILES	KCNQ2 block	KCNQ2 enhance	Kir21 confirm	HEK293 Tl flux	others
COc1cc(C(=O)NCC(c2ccco2)N2CCc3ccccc32)cc(OC)c1OC (configuration not stated)	i	.	.	.
CCOC(=O)C1(CC2CC2)CCN(Cc2ccc(C(=O)OC)cc2)CC1	i	.	.	.
Cc1ccc(C(C)C)c(OCC(O)CN2CCc3ccccc3C2)c1 (configuration not stated)	i	.	63.0%*	i
c1ccc(-c2n[nH]c(-c3ccccn3)n2)cc1	i	13.8*	i	i	CHO-K1 Tl ctr=-9.5;KCNQ1 sel pot=-14.8;KCNQ2 pot confirm=48.1*;Kir21 spec=-20.9;KCNQ2 W236L MoA=i
CC1=C(C#N)C(NC(=O)c2cccc(Cl)c2)(C(F)(F)F)C(=O)N1 (configuration not stated)	i	0.61	.	.
Cc1nc(NC(=O)CCc2ccccc2)sc1C	i	.	.	.
CC[n+]1c(/C=C/N(C)c2ccccc2)n(-c2ccccc2)c2ccc(-c3nc4ccccc4s3)cc21	-16.2*	-16.2	i	i
COc1ccc(C(=O)N/C(=C\c2ccco2)C(=O)OCc2ccco2)cc1	i	1.31	.	.
O=C1CC(=O)N(CCc2ccccc2)C(=O)N1CCc1ccccc1	i	2.83	.	.
Cc1ccc(N=C(NO)c2cnccc2C(F)(F)F)c(C)c1	i	7.43*	i	i	CHO-K1 Tl ctr=-1.5;KCNQ1 sel pot=-13.8;KCNQ2 pot confirm=-26.5;Kir21 spec=-39.1
CC(C)(C)c1cc(C(=O)NNC(=O)c2ccc(Cl)cc2)no1	i	9.13*	i	266.0%*	CHO-K1 Tl ctr=1.4*;KCNQ1 sel pot=88.3*;KCNQ2 pot confirm=5.3*;Kir21 spec=-41.9;KCNQ2 W236L MoA=i
COc1ccc(-c2cn(Cc3ccc(C(=O)c4ccccc4)cc3)nn2)cc1	i	0.62	.	.
O=C(Nc1cc(Sc2nc3ccccc3s2)cc([N+](=O)[O-])c1)c1ccccc1	i	.	.	.
Clc1ccc(CN(Cc2ccccc2)C(c2cccs2)c2nnnn2C2CCCC2)cc1 (configuration not stated)	i	.	.	.
O=C(NNC(=O)c1ccc2c(c1)OCO2)NC1CCCCC1	i	.	.	.
CCC(C)c1ccc(C(C)NC(=S)NC2CCCCC2)cc1 (configuration not stated)	i	13*	.	.	CHO-K1 Tl ctr=57.2*;KCNQ1 sel pot=36.7*;KCNQ2 pot confirm=34.1*;Kir21 spec=-49.5;KCNQ2 W236L MoA=i
CC(=O)N1CCN(c2ccc(S(C)(=O)=O)cc2[N+](=O)[O-])CC1	i	0.18	.	.
COc1ccc2ccccc2c1CN(C)Cc1ccccc1	i	1.68	.	.
CCOC(=O)c1c(C)[nH]c(C)c1S(=O)(=O)NCc1ccccc1C	i	0.34	.	.
Cc1ccc(C2C3=C(CC(C)(C)CC3=O)N=C3c4ccccc4C(=O)C32)cc1 (configuration not stated)	i	.	.	.
NS(=O)(=O)c1ccc(CCNCc2ccccc2OCc2ccc(Cl)cc2)cc1	i	4.32	43.5%*	i
